According to the supplement of paper PMC7726561:
In all, about 1,100 sequences were measured (“thermal melting temperature (Tm) of peptide-HLA complex”: median about 58, lowest 2% from about 42 on). This is one part of a sample in which the lowest values are shown more often than they occur.

target: HLA-A*02:01; test: thermal melting temperature (Tm) of peptide-HLA complex; higher = more thermostable pHLA complex; settings: C1R-A*02:01
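Also: lysates heated 10 min at 37–73 °C, complexes pulled down with pan-HLA I antibody, peptide signal by DIA-MS relative to 37 °C, Tm where half the complex is unfolded.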

Row | Sequence | thermal melting temperature [°C]
1 | QLLPSIPQL | 53.7
2 | QLTNVILHL | 58.7
3 | FMQHDVQEL | 41.6
4 | FLMDFIHQV | 62.2
5 | YPSEFATYL | 56.5
6 | NLFNRYPAL | 58.4
7 | SLLENIAKA | 60.6
8 | VLGPKIEAV | 55.5
9 | KLQDQIFNL | 56
10 | KIIEYSVYL | 59.5
11 | SILSEVQQA | 53.3
12 | KVIDYVPGI | 58.8
13 | ALLDRIVSV | 64.2
14 | SLDPHAQVAV | 48.9
15 | MTDPIRILV | 41.9
16 | ALGPGVPHI | 58
17 | VLLESEQFL | 56.7
18 | FMFDEKLVTV | 58.5

Row | Sequence | thermal melting temperature [°C]
19 | VLDEEIAKA | 40.7
20 | VLADALKSI | 58.9
21 | ALDRDNFEL | 47.8
22 | FLLEQEKTQAL | 59
23 | LMGPVVHEV | 46.4
24 | FLEPVNPRL | 55.3
25 | QLLETLNQL | 41.4
26 | KLNATNIEL | 51.5
27 | KLMNVDPDSV | 53.8
28 | ALLKDSIVQL | 40.9
29 | ILDAGGHNVTI | 54.5
30 | MLDDRAYLV | 61.5
31 | SLDAKEIYL | 50.5
32 | RLGGIPVGV | 55.9
33 | LLPSEGIVHL | 41.3
34 | ILLEHGADPNL | 51.4
35 | LLAILPEAARA | 60
36 | TLIDLPGITRV | 56.9
